In the library only some 19% were active in any assay of this set; here they are far more common.
IL1B secr inh = qHTS for Inhibitors of Inflammasome Signaling: IL-1-beta AlphaLISA Primary Screen; THP-1 LPS/ATP IL-1B secretion, AlphaLISA, 16 h; active compounds read low; activity change, % at 57.5 µM; hit rate 4.7% among 360,000; in the data active = activity change below about -50%; inconclusive = mostly about -30% to -49%
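THP-1 cells pretreated 1 hr with compounds (up to 57.5 uM final), then stimulated with LPS (250 ng/mL final) plus ATP (1.25 mM final); secreted IL-1B measured by AlphaLISA after 16 hr, decreased signal indicating inhibition.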
DT40 TDP1 CPT = qHTS for Inhibitors of human tyrosyl-DNA phosphodiesterase 1 (TDP1): qHTS in cells in presence of CPT; chicken DT40 Tdp1-/-;hTDP1 cells + 20 nM CPT, ATP luminescence, 48 h; Potency, µM (top dose mostly 46.2 µM), for inactives: at the highest dose activity change, negative = growth inhibition, usual class: inhibitors; hit rate 12% among 420,000; note: potency is the fitted concentration of half-maximal effect; nearly all actives have a fitted effect of over 55% in size
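Chicken DT40 Tdp1-/- cells complemented with human TDP1, 400 cells/well, exposed to compounds plus 20 nM camptothecin for at least 48 h at 37 C; viability read as ATP content by CellTiter-Glo luminescence.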
HT1080-NT tox = qHTS for induction of synthetic lethality in tumor cells producing 2HG: qHTS for the HT-1080-NT fibrosarcoma cell line; HT-1080-NT fibrosarcoma viability, CellTiter-Glo ATP luminescence, 48 h; Potency, µM (top dose mostly 46.1 µM), for the others: at the top dose activity, negative = less viability, actives largely listed as cytotoxic; hit rate 1.6% among 360,000; AID 686970, 2013;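 note: NT is the 2HG producing partner of a matched IDH1 knockdown line; potency is the fitted concentration of half-maximal effect; 0% = DMSO-treated cells and -100% = media-only wells without cells; nearly all actives have a fitted effect of over 55% in size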
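HT-1080-NT fibrosarcoma cells (2HG-overproducing), 750 cells/well in RPMI with 5% FBS, dosed after 2 h and incubated 48 h at 37C. CellTiter-Glo luminescence normalized to DMSO and no-cell wells; concentration-response curves fitted and classed.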
HT1080 IDH1KD tx = qHTS for induction of synthetic lethality in tumor cells producing 2HG: qHTS for the HT-1080-IDH1KD cell line; HT-1080 IDH1 knockdown viability, ATP luminescence, 48 h; Potency, µM (highest dose often 46.1 µM), inactives show at the highest dose activity, negative = toxicity, most hits filed as cytotoxic; hit rate 2% among 360,000; AID 686971, 2013;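 note: potency is the fitted concentration of half-maximal effect; 0% = DMSO wells and -100% = cell-free medium wells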
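Viability of IDH1-knockdown HT-1080 fibrosarcoma cells was assessed by CellTiter-Glo after 48 h at 37 °C with titrated compound; concentration-effect curves were classified by fit quality and response size.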
uPA generation = qHTS for Inhibitors of Cell Surface uPA Generation; cell surface uPA generation assay, qHTS; AID 540303, 2011; Potency, µM (highest dose often 38.3 µM), for the others: at the highest dose activity change, negative = inhibition, usual class: inhibitors; hit rate 0.31% among 330,000; active = well fitted inhibition curve with a large enough effect; inconclusive = small, poorly fitted or top-dose-only effect; inactive = no such curve, though single readings can be large or run the other way; tested in mouse RAW 264.7 cells; note: potency is the fitted concentration of half-maximal effect; nearly all actives have a fitted effect of over 55% in size
TDP1 cell noCPT = qHTS for Inhibitors of human tyrosyl-DNA phosphodiesterase 1 (TDP1): qHTS in cells in absence of CPT | Potency, µM (doses to about 46.2 µM), inactives show at the top dose activity change, negative = growth inhibition, most hits filed as inhibitors | DT40 Tdp1-/- hTDP1 cells, no CPT, ATP luminescence, 48 h | hit rate 15% among 420,000; note: potency is the fitted concentration of half-maximal effect; nearly all actives have a fitted effect of over 55% in size
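Compound effects on proliferation are scored in DT40 Tdp1-/-;hTDP1 cells in the absence of CPT. ATP levels (CellTiter-Glo luminescence) are recorded after a ≥48 hr, 37 °C incubation.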
The depositor's hits bear a star; ? = inconclusive; nt = not tested or not shown; [ ] = another dose, or the depositor's remark. Unless noted, calls come from the whole dose curve; as a rule, active = well fitted curve in the direction sought with a large enough effect; inconclusive = small, poorly fitted or top-dose-only effect, or another doubt; inactive = no such curve, though single readings can be large; an effect the other way counts as inactive or inconclusive. Unless noted, % is set by controls: 0 for no effect and ±100 for the full control effect.

SMILES	IL1B secr inh	DT40 TDP1 CPT	HT1080-NT tox	HT1080 IDH1KD tx	uPA generation	TDP1 cell noCPT
Cc1nsc(Nc2ccc([N+](=O)[O-])cc2)c1C#N	13	2.6µM*	-21%	-25%	-7%	2.3µM*
O=C(O)c1ccc(C=C(c2nc3ccccc3s2)c2nc3ccccc3s2)cc1	-108*	?	?	?	1%	1%
COc1ccc(CCNC(=O)C2CCCN(Cc3nc(-c4ccccc4C)oc3C)C2)cc1OC (configuration not stated)	-4	23µM*	-5%	-14%	-2%	23µM*
COc1ccccc1N1CCN(S(=O)(=O)c2c(C)sc3ncn(CC(=O)NCCN(C)C)c(=O)c23)CC1	22	15%	2%	11%	4%	-12%
CC(=O)Nc1cc(-c2cccc(C(=O)NCCN(C)C)c2)cn2c(-c3cccc(C(F)(F)F)c3)cnc12	0	?	18µM*	21µM*	nt	?
CC(C)CC(=O)NC(=S)NCCc1ccccc1	-25	?	-9%	4%	-2%	?
COc1cc(NC(=O)c2cccc3c2C(=O)N(C2CCCCC2)C3)cc(OC)c1	nt	-6%	nt	nt	nt	?
O=C(c1ccc2nccnc2c1)N1CCN(c2ccccc2)CC1	-13	6%	14%	9%	3%	13%
COc1ccc(OC)c(-c2cc(Cl)c3c(c2)CC(CNC(=O)/C=C/c2ccccn2)O3)c1 (configuration not stated)	nt	3%[9.04 µM]	nt	nt	nt	-11%
CN(C)S(=O)(=O)c1cccc(NC(=O)COC(=O)CNC(=O)c2ccccc2F)c1	-16	-20%	0%	-3%	-2%	-3%
Cc1cccc(C)c1Cn1c(C)c(C(=O)NCc2ccc(C#N)cc2)sc1=O	-8	?	?	?	nt	18µM*
c1ccc(Nc2nc(-c3cccs3)cs2)nc1	-13	?	-26%	-22%	-6%	?
COc1ccc(-c2cc(NC(C)=O)c3ncc(-c4cccc(C(C)=O)c4)n3c2)cc1OC	?	21µM*	-23%	?	nt	21µM*
c1ccc2c(c1)CCN(c1nc(CN3CCOCC3)nc3sc4c(c13)CCCC4)C2	-51*	23µM*	-15%	-22%	1%	16µM*
CC1(C(=O)Nc2nc3ccccc3s2)CC1(Br)Br (configuration not stated)	-2	-23%	-13%	-19%	-7%	-21%
Cc1ccc(-n2c(C)cc(C(=O)COc3c(CO)cc(F)cc3CO)c2C)cc1C	?	9.2µM*	0%	-4%	4%	3.7µM*
O=C(N/N=C/C(Cl)=C\c1ccccc1)c1cnccn1	-82*	18µM*	-3%	15%	-12%	21µM*
CCCNC(=O)C1(C)CCCN(Cc2c3ccccc3nn2C)C1 (configuration not stated)	38	21µM*	2%	-6%	nt	21µM*
CCN(CC)C(=O)C1CCCN(c2ncnc3c2c(-c2ccccc2)cn3-c2cccc(C)c2)C1 (configuration not stated)	nt	15µM*	nt	nt	nt	?
CC1C(=O)N(Cc2cn(CCC3OCCO3)nn2)CCS(=O)(=O)N1Cc1ccc(-c2ccccc2)cc1 (configuration not stated)	67	-29%	-4%	4%	nt	?
Cc1ccc(-c2cnc(SCC(=O)N3CCCc4ccccc43)n2C)cc1	-50*	-24%	-23%	-10%	-1%	-20%
O=C(NCCC1=CCCCC1)c1[nH]c(C(F)(F)F)nc1-c1ccccc1	0	16µM*	?	?	nt	?
COCCNC(=O)C1(C)CCCN(C(=O)COc2ccccc2)C1 (configuration not stated)	-85*	21µM*	?	5%	nt	1.8µM*
N#CCCn1cc(/C=N/NC(N)=S)c(-c2ccc(-c3ccccc3)cc2)n1	0	?	?	-29%	-13%	4.1µM*
O=S(=O)(c1ccc(Cl)c2ccccc12)N1CCCC1	1	-41%	-15%	-13%	-3%	0.46µM*
SMILES	IL1B secr inh	DT40 TDP1 CPT	HT1080-NT tox	HT1080 IDH1KD tx	uPA generation	TDP1 cell noCPT
COc1cccc(NC(=O)CN(C)C(=O)CSc2nc(C)cc(C)n2)c1	0	-14%	4%	0%	-2%	13%
CC(=O)Nc1ccc(S(=O)(=O)NCCC(=O)N2CCN(C(c3ccccc3)c3ccccc3)CC2)cc1	?	?	-9%	-9%	-1%	16µM*
Cc1cc(C)c2sc(NNC(=O)c3ccc(S(=O)(=O)N4CCc5ccccc5C4)cc3)nc2c1	121	3.3µM*	?	?	?	2.6µM*
COc1ccc(Nc2nc(NN)nc(Nc3ccc(OC)cc3)n2)cc1	?	?	-20%	-7%	2%	13µM*
Cc1ccc(-c2nnc(CSc3nc4cc5c(cc4cc3C)OCO5)o2)cc1	-4	?	4%	29%	-4%	21µM*
CC(=O)Nc1ccc(NC(=O)C(C)Oc2ccccc2C(=O)NCc2ccccc2)cc1 (configuration not stated)	-9	?	-9%	-3%	4%	?
O=C(O)c1cccs1	nt	-5%	nt	nt	nt	-6%
COc1ccc(Br)cc1CN1CCN(C(=O)c2ccc(OC)c(OC)c2)CC1	-7	?	-4%	-4%	0%	-28%
CC1C(=O)CCC2[C@]1(C)CCC1[C@]2(C)CC[C@@]2(C)C3CC(C)(C)CC[C@]3(C)CC[C@@]12C (some centres not stated)	nt	7%	nt	nt	nt	-9%
Cc1ccccc1CN(C)C(=O)c1ccc2ccccc2n1	8	?	-10%	-12%	0%	?
CCN(CC)CCCN(C(=O)Cn1nnc(-c2ccc(OC)c(OC)c2)n1)C(C(=O)NC(C)(C)C)c1ccc(F)cc1 (configuration not stated)	16	?	-6%	-1%	0%	?
Cc1ccnc(SCC(=O)c2ccc(Br)cc2)c1C#N	-11	?	-12%	-19%	1%	21µM*
O=C(Nc1ncccc1O)c1ccc(Cl)c(S(=O)(=O)N2CCCC2)c1	26	-2%	-3%	0%	nt	-12%
